Experimental data from the supplement of paper PMC9135407.
Where “and” joins values, the source holds several entries; their conditions need not be identical. Equal values may be shown once. Where a name gives a salt, the structure may show the parent alone. The whole screen tested about 5,800 compounds, of which about 620 (11%) showed activity. The list comes from a sample in which actives are over-represented; it also holds similar structures and randomly drawn compounds. Values without a mark were called inactive.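 The calls were made as follows: active = score above a cut-off or among the top three wells of a plate; in these data no inactive exceeds 0.85.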

Test system: primary human hepatic stellate cells (donor 1)
Experiment: scaled lipid accumulation score (0 = DMSO-like, 1 = nortriptyline-like); higher = stronger HSC inactivation (lipid re-accumulation), active = hit call of the paper
Settings: 48 h
Description: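 Primary lipid accumulation screen in primary human hepatic stellate cell myofibroblasts (donor 1, passage 8) in 384-well plates. 100 nL of library compound was pin-transferred into 30 µL medium in duplicate, and cells were treated for 48 h. The 'Scaled' score combines distance from plate baseline, toxicity and reproducibility penalties, and is normalised to nortriptyline (positive) and DMSO (negative) controls on each plate. A hit is defined as scaled >0.85 or among the top 3 wells per plate.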

[1] = library stock concentration: 80 uM
[2] = library stock concentration: 400 uM
[3] = library stock concentration: 2 mM
[4] = library stock concentration: 10 mM
[5] = library stock concentration: 1 mM
[6] = library stock concentration: 3.33 mM

COC(=O)/C=C/C(=O)N(O)CCCCNCc1ccc(COC(=O)Nc2cccc3ccccc23)cc1 [Methylstat]
scaled lipid accumulation score [1]: ≤ 0 | scaled lipid accumulation score [2]: ≤ 0 | scaled lipid accumulation score [3]: ≤ 0 | scaled lipid accumulation score [4]: 0.26

CCCCC[C@H](O)/C=C/[C@H]1[C@H](O)CC(=O)[C@@H]1CCCCCCCCC(=O)O [1a,1b-dihomo Prostaglandin E1]
scaled lipid accumulation score [5]: ≤ 0

CC1=C(/C=C/C(C)=C/C=C/C(C)=C/C=C/C=C(C)/C=C/C=C(C)/C=C/C2=C(C)C(=O)CCC2(C)C)C(C)(C)CCC1=O [Canthaxanthin]
scaled lipid accumulation score (library stock concentration: 3.5 mM): 1.25 (active)

CC1=C(/C=C/C(C)=C/C=C/C(C)=C/C=C/C=C(C)/C=C/C=C(C)/C=C/C2=C(C)C(=O)[C@@H](O)CC2(C)C)C(C)(C)C[C@H](O)C1=O [Astaxanthin]
scaled lipid accumulation score [4]: ≤ 0

CC1=C(/C=C/C(C)=C/C=C/C(C)=C/C=C/C=C(C)/C=C/C=C(C)/C=C/C2=C(C)CCCC2(C)C)C(C)(C)CCC1 [Beta Carotene]
scaled lipid accumulation score [6]: ≤ 0 | scaled lipid accumulation score [4]: ≤ 0

CC(=O)N1CCCC1C(=O)O (stereo not given) [N-acetylproline]
scaled lipid accumulation score [4]: ≤ 0

C[C@]12C=CC(=O)C=C1CC[C@@H]1[C@@H]2[C@@H](O)C[C@@]2(C)[C@H]1CC[C@]2(O)C(=O)COC(=O)CCC(=O)O
scaled lipid accumulation score [4]: ≤ 0

O=C(CCc1ccc(O)cc1)c1c(O)cc(O)cc1O[C@@H]1O[C@H](CO)[C@@H](O)[C@H](O)[C@H]1O [Phlorizin]
scaled lipid accumulation score [6]: ≤ 0 | scaled lipid accumulation score [4]: ≤ 0

CCCCC/C=C\C=C1\C(=O)CC[C@@H]1C/C=C\CCCC(=O)O
scaled lipid accumulation score [5]: ≤ 0

CC(=O)OC[C@H]1O[C@@H]([S-])[C@H](OC(C)=O)[C@@H](OC(C)=O)[C@@H]1OC(C)=O.CCP(CC)CC.[Au+] [Auranofin]
scaled lipid accumulation score [4]: 0.439

CC[P](CC)(CC)=[Au][S][C@@H]1O[C@H](COC(C)=O)[C@@H](OC(C)=O)[C@H](OC(C)=O)[C@H]1OC(C)=O [Auranofin]
scaled lipid accumulation score (library stock concentration: 2.9 mM): 0.86 (active)

CC[C@@H](CO)Nc1nc(NCc2ccc(-c3ccccn3)cc2)c2ncn(C(C)C)c2n1 [CR8, (S)-Isomer]
scaled lipid accumulation score [6]: ≤ 0

CSc1nc(N)c2ncn([C@@H]3O[C@H](COP(=O)(O)OP(=O)(O)OP(=O)(O)O)[C@H](O)C3O)c2n1 (stereo not given in full) [2-Methylthioadenosine triphosphate tetrasodium]
scaled lipid accumulation score [4]: ≤ 0

CS(=O)(=O)c1ccc(-n2nc(C(F)(F)F)cc2-c2ccc(F)cc2)cc1
scaled lipid accumulation score [4]: ≤ -0.055

Cc1ccc(CNc2ncnc3ccc(-c4ccc(CO)o4)cc23)o1
scaled lipid accumulation score [6]: ≤ -0.009 | scaled lipid accumulation score [4]: ≤ 0

CS(=O)(=O)CCNCc1nc(-c2ccc3ncnc(Nc4ccc(OCc5cccc(F)c5)c(Cl)c4)c3c2)cs1.Cl.Cl
scaled lipid accumulation score [4]: 1.38 (active)

Cc1cc(Nc2ncnc3ccc(-c4ccc(CNCCS(C)(=O)=O)o4)cc23)ccc1Oc1ccn2ncnc2c1 [HER2-Inhibitor-1] [listing 1 of 2 here]
scaled lipid accumulation score [6]: 0.203

CC(C)(O)CC(=O)NCCn1ccc2ncnc(Nc3ccc(Oc4cccc(C(F)(F)F)c4)c(Cl)c3)c21
scaled lipid accumulation score [6]: ≤ 0 | scaled lipid accumulation score [4]: 0.302

Cc1cc(Nc2ncnc3ccc(-c4ccc(CNCCS(C)(=O)=O)o4)cc23)ccc1Oc1ccn2ncnc2c1 [HER2-Inhibitor-1] [listing 2 of 2 here]
scaled lipid accumulation score [4]: 0.977 (active)

C=CC(=O)Nc1ccc2ncnc(Nc3ccc(OCc4cccc(F)c4)c(Cl)c3)c2c1
scaled lipid accumulation score [1]: ≤ -0.016 | scaled lipid accumulation score [2]: ≤ -0.016 | scaled lipid accumulation score [3]: ≤ -0.016 | scaled lipid accumulation score [6]: 0.132 | scaled lipid accumulation score [4]: 0.378 and 0.75

CS(=O)(=O)CCNCc1ccc(-c2ccc3ncnc(Nc4ccc(OCc5cccc(F)c5)c(Cl)c4)c3c2)o1 [listing 1 of 2 here]
scaled lipid accumulation score [3]: 1.7 (active)

CS(=O)(=O)CCNCc1ccc(-c2ccc3ncnc(Nc4ccc(OCc5cccc(F)c5)c(Cl)c4)c3c2)o1 [listing 2 of 2 here]
scaled lipid accumulation score [1]: ≤ 0 | scaled lipid accumulation score [2]: ≤ 0 and 0.144 | scaled lipid accumulation score [3]: 0.42 | scaled lipid accumulation score [4]: 0.429

C[C@@H]1COC(Nc2ccc3ncnc(Nc4ccc(OCc5nccs5)c(Cl)c4)c3c2)=N1 [Varlitinib]
scaled lipid accumulation score [6]: 0.382 | scaled lipid accumulation score [4]: 0.594

CCC(=O)Nc1ccc2ncnc(Nc3cccc(Br)c3)c2c1
scaled lipid accumulation score [6]: ≤ 0

CC(C)CCCCCCC/C=C/C(=O)O [trans-.DELTA.2-11-methyl-Dodecenoic Acid]
scaled lipid accumulation score [5]: ≤ 0

CC(C)=CCC/C(C)=C/CC/C(C)=C/CSCC(=O)O [Farnesylthioacetic acid]
scaled lipid accumulation score [5]: ≤ -0.021

CC(C)=CCC/C(C)=C/CC/C(C)=C/CSCC(=O)O [S-Farnesyl Thioacetic Acid]
scaled lipid accumulation score [5]: 0.018

CCCCCCCCCC(=O)NC(CN1CCOCC1)C(O)c1ccccc1 (stereo not given) [PDMP (hydrochloride)]
scaled lipid accumulation score [5]: ≤ 0

C1CCN2C[C@@H]3C[C@@H](CN4CCCC[C@@H]34)[C@H]2C1 [Sparteine (-)]
scaled lipid accumulation score: ≤ 0

C1CCN2C[C@@H]3C[C@@H](CN4CCCC[C@@H]34)[C@H]2C1 [Sparteine sulfate]
scaled lipid accumulation score (library stock concentration: 6 mM): ≤ -0.001 | scaled lipid accumulation score [4]: 0.072

CCCCC[C@H](O)/C=C/[C@H]1[C@H](O)CC(=O)[C@@H]1C/C=C\CCCC(=O)O [Prostaglandin  E2]
scaled lipid accumulation score [5]: ≤ -0.021

CCCCC[C@H](O)/C=C/[C@H]1[C@H](O)CC(=O)[C@@H]1C/C=C\CCCC(=O)O [Prostaglandin E2]
scaled lipid accumulation score [5]: ≤ 0 | scaled lipid accumulation score [4]: ≤ -0.001

CCCCC[C@H](O)/C=C/[C@H]1[C@H](O)CC(=O)[C@@H]1C/C=C\CCCC(=O)O [Dinoprostone]
scaled lipid accumulation score (library stock concentration: 5.7 mM): ≤ -0.006
